The list is not random: actives were taken first. Their share in the collection is about 4.7%.
D1 antagonist: blocks dopamine activation of the human D1 receptor; P21728; activity change, negative = inhibition, % at 10 µM; HEK293 TREx D1 cells, calcium flux, dopamine EC80; stronger effect = lower value; 3.2% of 360,000 active; in the data active = activity change below about -30%
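Allosteric or orthosteric antagonism assessed as attenuation of the calcium response to EC80 dopamine, added 180 s after compound, in induced HEK293 Trex D1 cells loaded with no-wash calcium dye.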
TRHR enhancer-1: TRH receptor (human) allosteric enhancement; P34981; TRHR cells, fluo-8 calcium fluorescence, EC20 TRH enhancement; 0.66% of 360,000 active; enhancement, % at 2 µM; in the data active = enhancement above about 30%
Target sequence (P34981 whole entry, looked up): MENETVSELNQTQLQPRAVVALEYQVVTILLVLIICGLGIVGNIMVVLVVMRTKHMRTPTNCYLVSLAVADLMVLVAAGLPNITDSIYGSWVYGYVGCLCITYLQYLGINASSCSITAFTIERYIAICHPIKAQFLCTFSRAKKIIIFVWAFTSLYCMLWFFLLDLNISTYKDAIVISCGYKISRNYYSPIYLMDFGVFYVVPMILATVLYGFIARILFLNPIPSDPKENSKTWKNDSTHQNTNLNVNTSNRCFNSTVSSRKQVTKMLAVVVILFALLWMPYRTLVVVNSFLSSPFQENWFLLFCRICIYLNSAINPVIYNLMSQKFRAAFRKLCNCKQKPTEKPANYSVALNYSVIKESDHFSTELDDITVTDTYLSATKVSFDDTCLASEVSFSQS
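TRHR-expressing cells loaded with fluo-8 calcium dye were read kinetically (ex 480/em 530) during compound addition, then stimulated with an EC20 of TRH (10 nM final). Enhancement of the Gq-mediated intracellular calcium response was scored.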
D1 ag: activates the human D1 dopamine receptor. P21728. HEK293 T-REx D1 cells, calcium flux, agonist mode. activation, % at 2 µM. 1% of 360,000 active; in the data active = activation above about 30%
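Tetracycline-induced HEK293 TREx D1 cells, force-coupled to calcium signalling, were dye-loaded with a no-wash calcium kit. Compound was pin-added after a 10 s baseline. Fluorescence was read kinetically at 1 cycle/s for 180 s, with calcium rises flagged as agonism.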
D1 PAM: enhances dopamine response at the human D1 receptor; P21728; HEK293 TREx D1 cells, calcium flux, dopamine EC20 potentiation; potentiation, % at 10 µM; 0.036% of 360,000 active; AID 504651; in the data active = potentiation above about 30%
TRHR agonist-1: agonists of human TRH receptor. P34981. TRHR cells, calcium flux fluo-8, FDSS agonist mode. activation, % at 2 µM. 0.18% of 360,000 active. AID 493084; in the data active = activation above about 30%
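Read-out: compound-evoked intracellular calcium rise in TRHR cells, fluo-8 dye, kinetic FDSS fluorescence at 1 s/cycle following a 10-cycle baseline. Cells cultured overnight before dye loading (30 min–1.5 h, RT).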
TRHR enhancer-2: human TRH receptor allosteric enhancement confirmation; shares compounds with TRHR enhancer-1; TRH receptor cell assay, enhancer confirmation qHTS; activity change, negative = inhibition, % at 46.1 µM; 970 tested, under 10 active;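 also: compound effect scored on response to added TRH at EC20 of 10 nM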
TRHR agonist-2: confirmation of human TRH receptor agonists | shares compounds with TRHR enhancer-1 | TRHR-expressing cells, agonist activation read-out | Potency, µM (titrated, usually from 46.1 µM), most hits filed as activators | 8% of 970 active; also: nearly all actives have a fitted effect of over 75% in size
Numbers stand for hits; 0 = inactive; ? = inconclusive; - = no result given. Unless noted, calls follow the shape of the dose curve; as a rule, active = well fitted curve in the direction sought with a large enough effect; inconclusive = small, poorly fitted or top-dose-only effect, or another doubt; inactive = no such curve, though single readings can be large; an effect the other way counts as inactive or inconclusive.

SMILES	D1 antagonist	TRHR enhancer-1	D1 ag	D1 PAM	TRHR agonist-1	TRHR enhancer-2	TRHR agonist-2
COc1ccc(C)cc1S(=O)(=O)N1CCC2(CC1)OCCN2S(=O)(=O)c1cccs1	0	66	0	0	0	?	0
O=C1c2ccccc2-c2onc3ccc(N4CCCC4)c1c23	0	0	167	0	54	0	?
O=C(Nc1ccc2nc3n(c(=O)c2c1)CCCCC3)c1cc([N+](=O)[O-])ccc1F	0	0	0	0	0	-	-
CCC(=O)NNc1nc2c(F)cccc2s1	0	0	0	0	0	-	-
COc1ccc(S(=O)(=O)N2CCCCC2)cc1NC(=S)Nc1ccccc1	0	56	0	0	0	0	0
COc1ccc(Cn2nnnc2C(c2ccccc2)N2CCN(C3CCCC3)CC2)cc1 (stereo not drawn)	0	48	0	0	0	0	0
COc1ccc(CCNC(=O)c2c(C)cc(=O)oc2C)cc1OC	0	0	0	0	0	-	-
O=C(Nc1ccccc1C(=O)O)c1cc(S(=O)(=O)N2CCOCC2)c(Br)s1	0	45	0	0	0	0	0
CCc1cc(=O)[nH]c(SCc2ccc(C)cc2)n1	0	54	0	0	0	0	0
O=C(N/N=C/c1ccc(N2CCOCC2)c([N+](=O)[O-])c1)c1ccc(F)cc1	-	100	0	0	0	0	0
CC1=C(C)CC(C(=O)NCCCN2CCCC2=O)C(C(=O)O)C1 (stereo not drawn)	0	0	0	0	0	-	-
COc1cccc(C2NC(=O)c3n[nH]c(-c4cccs4)c32)c1 (stereo not drawn)	0	0	0	0	0	-	-
COc1ccc(CC(=O)NCc2nc3cccnc3n2Cc2ccc(C)cc2)cc1OC	0	0	0	0	0	-	-
O=C(NC1CC(=O)N(c2cccc(F)c2)C1)c1ccc(S(=O)(=O)N2CCCC2)cc1 (stereo not drawn)	-	0	0	0	0	-	-
CCCCN1C(=O)/C(=C/C=C2/CC(C)(C)CN2C)SC1=S	0	0	128	0	39	0	9.2µM
COc1ccc(/C=C/c2nc(C#N)c(NCc3ccc(C)cc3)o2)cc1OC	0	0	0	0	0	-	-
Fc1ccccc1C(NCCc1ccc(Cl)cc1)c1nnc(-c2ccccc2)o1 (stereo not drawn)	0	0	0	0	0	-	-
CCC(C)NC(=O)CNC(=O)c1nn(-c2ccc(OC)cc2)c(=O)c2ccccc12 (stereo not drawn)	0	0	0	0	0	-	-
COc1ccc(C(=O)NCc2nnnn2-c2ccc(C)c(C)c2)cc1	0	68	0	0	0	0	0
CCOc1ccccc1NC(=O)c1cccc2ccccc12	0	0	0	0	0	-	-
CN(C)c1ccc2c3c(cccc13)C(=O)N(c1ccccc1)C2=O	0	0	0	0	0	-	-
COc1ccccc1NS(=O)(=O)c1ccc(C(=O)N2CCCC(C(F)(F)F)C2)cc1 (stereo not drawn)	0	0	0	0	0	-	-
C=CCn1c(=O)c2ccccc2n2c(SC(C)C(N)=O)nnc12 (stereo not drawn)	0	45	0	0	0	0	0
COc1cc(OC)cc(-n2c(=O)c3ccccc3n(Cc3ccccc3C#N)c2=O)c1	0	0	0	0	0	-	-
Cc1cc(OCC(=O)C(C)(C)C)c2c(-c3ccccc3)cc(=O)oc2c1	0	0	0	0	0	-	-
SMILES	D1 antagonist	TRHR enhancer-1	D1 ag	D1 PAM	TRHR agonist-1	TRHR enhancer-2	TRHR agonist-2
Cc1oc2cc3oc(=O)c(CC(=O)N[C@@H](C)C(=O)NC(Cc4ccc(Cl)cc4)C(=O)O)c(C)c3cc2c1C (stereo partly drawn)	0	44	0	0	0	0	0
CCC(=O)NNC(=O)CCC(=O)Nc1ccccc1	0	0	0	0	0	-	-
CC(=O)Oc1ccc2c(c1)O/C(=C\c1ccncc1)C2=O	0	0	65	0	0	0	?
CCc1c(C)nc(SCC(=O)N2CCN(c3ccccc3OC)CC2)[nH]c1=O	0	0	0	0	0	-	-
CSc1ccc(CNC(=O)c2ccccc2NC(=O)c2nsc3ccccc23)cc1	0	0	0	0	0	-	-
Cc1ccc(C(=O)COC(=O)c2cc(=O)[nH]c3ccccc23)cc1	0	47	0	0	0	0	0
CCc1nc2ccccc2c(C(=O)O)c1C	0	0	0	0	0	-	-
COc1cc(/C=N/N(C)C)ccc1OC(=O)c1ccco1	0	41	0	0	0	0	0
CC(NC(=O)c1cc2c(s1)CS(=O)(=O)C2)c1ccccc1 (stereo not drawn)	0	0	0	0	0	-	-
COc1ccccc1Nc1nc(-c2cccs2)cs1	0	44	0	0	0	0	0
COc1cc(/C=C2\SC(=S)N(N(C)c3ccccc3)C2=O)ccc1O	0	0	0	0	36	0	?
O=C(/C=C/c1ccccc1)NCCSCc1ccc(Cl)cc1	0	0	0	0	0	-	-
CCCCN(C)S(=O)(=O)c1cc(-c2cc(C)no2)ccc1C	0	0	0	0	0	-	-
COc1ccc(N2C(=O)CC(Nc3ccc(C(=O)O)cc3)C2=O)cc1OC (stereo not drawn)	0	0	0	0	0	-	-
CCc1ccc(N2C(=O)CC(c3ccc(F)cc3)C3=C2COC3=O)cc1 (stereo not drawn)	0	73	0	0	0	0	0
COc1cc(/C=C(\C#N)C(=O)NCCc2ccccc2)cc(OC)c1O	0	0	73	0	56	0	21µM
Cc1ccc(S(=O)(=O)NCCC(=O)N2CCCCC2)cc1	0	0	0	0	0	-	-
Cc1cc(C)c2c(=O)cc(C(=O)Nc3sc4c(c3C(=O)NCc3ccco3)CCCC4)oc2c1	0	0	0	0	0	-	-
CCc1ccc(CNC(=O)c2cnc3sc(N(CC)CC)nn3c2=O)cc1	0	0	0	0	0	-	-
CN(C(=O)CSc1nc2ccccc2n1CC(=O)N(C)C1CCCCC1)c1ccc(F)cc1	0	0	0	0	0	-	-
CCCCc1nc2cc(C(=O)N3CCNC(=O)C3CC(=O)OC)ccc2o1 (stereo not drawn)	0	89	0	0	0	0	0
CS(=O)(=O)c1ccc(C(=O)NCc2ccc(F)cc2)cc1	0	60	0	0	0	0	0
O=C(Cc1ccccc1)NC1CCN(Cc2ccccc2)CC1	0	61	0	0	0	0	0
C/C(=N\NC(=O)c1ccc(Cn2cc(Br)cn2)o1)c1ccc(NC(=O)c2ccoc2C)cc1	-43	61	0	0	0	0	0
Cc1ccc(CSCCNC(=O)CN(c2cccc(C)c2C)S(=O)(=O)c2ccccc2)cc1	0	0	0	0	0	-	-
S=C(NC1CCCCC1)N1CCN(c2ccccn2)CC1	0	44	0	0	0	0	0
O=C(CCN1C(=O)c2ccccc2Sc2ncccc21)Nc1ccc(F)cc1	0	0	0	0	0	-	-
O=S(=O)(c1ccc(F)cc1)N1CCC(N2CCCCCC2)CC1	0	0	0	0	0	-	-

Assay outcomes deposited in PubChem BioAssay by National Center for Advancing Translational Sciences (NCATS).
